# Source: PubChem BioAssay (NCATS)
# Inconclusive results are not listed. A call without a number means that no potency is given here. Activity calls are given as the source filed them. Unless noted, calls follow the shape of the dose curve; as a rule, active = well fitted curve in the direction sought with a large enough effect; inconclusive = small, poorly fitted or top-dose-only effect, or another doubt; inactive = no such curve, though single readings can be large; an effect the other way counts as inactive or inconclusive.
# What was measured:
# [1] = Primary qHTS for small molecule stabilizers of the endoplasmic reticulum resident proteome: Secreted ER Calcium Modulated Protein (SERCaMP) assay (AID 1508630)
# Outline: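 The SH-SY5Y reporter protocol was run at 3 concentrations up to 38.3 uM (primary) or 11 concentrations (follow-up): 16 h compound, 100 nM thapsigargin for 4 h, then extracellular luciferase luminescence.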
# Papain (Carica papaya) = Papain (Carica papaya) (UniProt P00784); experiment: Primary qHTS assay for inhibitors of the protease papain (AID 1645873);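 also: papain turnover of Z-FR-AMC read as the AMC fluorescence gain over 10 min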; also: potency is read from the fitted curve at half-maximal effect
# Sequence of Papain (Carica papaya) (P00784 whole entry, looked up): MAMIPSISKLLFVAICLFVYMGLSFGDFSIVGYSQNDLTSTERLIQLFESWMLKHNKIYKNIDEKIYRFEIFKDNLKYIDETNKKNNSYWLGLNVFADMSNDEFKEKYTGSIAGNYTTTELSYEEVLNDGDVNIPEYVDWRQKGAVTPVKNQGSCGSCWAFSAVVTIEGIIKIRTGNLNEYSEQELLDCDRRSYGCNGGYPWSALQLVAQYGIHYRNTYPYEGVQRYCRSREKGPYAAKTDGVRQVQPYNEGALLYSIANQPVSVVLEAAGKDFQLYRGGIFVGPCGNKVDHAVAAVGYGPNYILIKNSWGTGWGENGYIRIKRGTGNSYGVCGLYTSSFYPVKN
# [2] = target: Cytochrome P450 3A4 (Homo sapiens) (UniProt P08684); experiment: Cytochrome P450 family 3 subfamily A member 4 (CYP3A4) small molecule antagonists: luciferase qHTS assay (AID 1645841; active = well fitted curve in the direction sought with a large enough effect in the repeat runs; an effect the other way counts as inactive or inconclusive; also: nearly all actives have a fitted effect of over 45% in size)
# Sequence of Cytochrome P450 3A4 (Homo sapiens) (P08684 whole entry, looked up): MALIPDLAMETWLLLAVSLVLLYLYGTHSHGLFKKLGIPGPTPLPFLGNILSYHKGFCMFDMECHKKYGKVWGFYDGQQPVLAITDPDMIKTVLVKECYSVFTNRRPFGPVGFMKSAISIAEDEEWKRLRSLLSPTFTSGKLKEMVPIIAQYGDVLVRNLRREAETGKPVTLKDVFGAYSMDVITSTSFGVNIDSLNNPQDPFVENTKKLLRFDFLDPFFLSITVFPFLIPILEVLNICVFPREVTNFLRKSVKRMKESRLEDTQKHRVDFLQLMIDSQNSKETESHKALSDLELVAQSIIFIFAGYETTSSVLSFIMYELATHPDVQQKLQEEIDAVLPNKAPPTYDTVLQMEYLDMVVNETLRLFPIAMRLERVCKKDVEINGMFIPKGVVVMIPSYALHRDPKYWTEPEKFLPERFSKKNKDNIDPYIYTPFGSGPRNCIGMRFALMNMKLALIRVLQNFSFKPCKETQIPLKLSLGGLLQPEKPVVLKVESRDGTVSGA
# Outline: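 Luminescent CYP3A4 activity readout: compounds plus enzyme-substrate mix 10 min at room temperature, reaction started with NADPH regenerating system for 1 h, stopped with detection reagent, read after 20 min. Ketoconazole served as control.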
# [3] = target: N-terminal Xaa-Pro-Lys N-methyltransferase 1 (Homo sapiens) (UniProt Q9BV86); experiment: Confirmatory qHTS for Inhibitors of N-terminal methyltransferase 1 (NTMT1): MTaseGlo Assay (AID 1645874); conditions: NTMT1 enzyme, MTase-Glo SAH luminescence; also: potency is read from the fitted curve at half-maximal effect; nearly all actives have a fitted effect of over 65% in size
# Sequence of N-terminal Xaa-Pro-Lys N-methyltransferase 1 (Homo sapiens) (Q9BV86 whole entry, looked up): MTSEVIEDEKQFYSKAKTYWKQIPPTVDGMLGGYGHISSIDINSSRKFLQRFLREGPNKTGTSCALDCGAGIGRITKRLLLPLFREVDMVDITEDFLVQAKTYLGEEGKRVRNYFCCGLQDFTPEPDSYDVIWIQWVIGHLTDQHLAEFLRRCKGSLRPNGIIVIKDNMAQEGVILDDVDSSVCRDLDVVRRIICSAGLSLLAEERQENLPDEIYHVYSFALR
# Outline: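 MTase-Glo luminescence measured SAH formed by 125 nM NTMT1 from 100 uM SAM and 1 uM SPKRIA peptide over 30 min at room temperature, following 15 min compound preincubation. Percent inhibition against no-enzyme and DMSO controls gave 4-parameter Hill fits.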
# [4] = target: Cytochrome P450 2D6 (Homo sapiens) (UniProt P10635); experiment: Cytochrome P450 family 2 subfamily D member 6 (CYP2D6) small molecule antagonists: luciferase biochemical (cell-free) qHTS assay (AID 1645840; active = well fitted curve in the direction sought with a large enough effect in the repeat runs; an effect the other way counts as inactive or inconclusive; also: nearly all actives have a fitted effect of over 55% in size; also: potency is read from the fitted curve at half-maximal effect)
# Sequence of Cytochrome P450 2D6 (Homo sapiens) (P10635 whole entry, looked up): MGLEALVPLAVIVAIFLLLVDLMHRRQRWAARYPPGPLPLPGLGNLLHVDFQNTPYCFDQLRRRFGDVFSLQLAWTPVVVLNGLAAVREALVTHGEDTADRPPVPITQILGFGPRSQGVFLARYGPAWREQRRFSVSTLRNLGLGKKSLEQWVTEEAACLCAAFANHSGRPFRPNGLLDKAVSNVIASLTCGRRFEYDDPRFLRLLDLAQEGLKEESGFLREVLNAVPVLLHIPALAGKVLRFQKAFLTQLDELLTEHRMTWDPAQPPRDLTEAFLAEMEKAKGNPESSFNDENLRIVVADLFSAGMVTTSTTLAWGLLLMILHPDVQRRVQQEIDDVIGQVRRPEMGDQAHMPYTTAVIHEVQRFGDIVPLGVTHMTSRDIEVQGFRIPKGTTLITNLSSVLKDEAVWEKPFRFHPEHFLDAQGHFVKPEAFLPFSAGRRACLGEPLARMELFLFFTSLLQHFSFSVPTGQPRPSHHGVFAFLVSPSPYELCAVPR
# Outline: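 P450-Glo CYP2D6 system: proluciferin substrate converted by enzyme to luciferin, read by luminescence proportional to activity. Enzyme-substrate mix with compound 10 min at room temperature, then NADPH regeneration 1 h before detection reagent.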
# [5] = target: Cytochrome P450 2C9 (Homo sapiens) (UniProt P11712); experiment: Cytochrome P450 family 2 subfamily C member 9 (CYP2C9) small molecule antagonists: luciferase biochemical (cell-free) qHTS assay (AID 1645842; active = well fitted curve in the direction sought with a large enough effect in the repeat runs; an effect the other way counts as inactive or inconclusive; also: nearly all actives have a fitted effect of over 55% in size; also: potency is read from the fitted curve at half-maximal effect)
# Sequence of Cytochrome P450 2C9 (Homo sapiens) (P11712 whole entry, looked up): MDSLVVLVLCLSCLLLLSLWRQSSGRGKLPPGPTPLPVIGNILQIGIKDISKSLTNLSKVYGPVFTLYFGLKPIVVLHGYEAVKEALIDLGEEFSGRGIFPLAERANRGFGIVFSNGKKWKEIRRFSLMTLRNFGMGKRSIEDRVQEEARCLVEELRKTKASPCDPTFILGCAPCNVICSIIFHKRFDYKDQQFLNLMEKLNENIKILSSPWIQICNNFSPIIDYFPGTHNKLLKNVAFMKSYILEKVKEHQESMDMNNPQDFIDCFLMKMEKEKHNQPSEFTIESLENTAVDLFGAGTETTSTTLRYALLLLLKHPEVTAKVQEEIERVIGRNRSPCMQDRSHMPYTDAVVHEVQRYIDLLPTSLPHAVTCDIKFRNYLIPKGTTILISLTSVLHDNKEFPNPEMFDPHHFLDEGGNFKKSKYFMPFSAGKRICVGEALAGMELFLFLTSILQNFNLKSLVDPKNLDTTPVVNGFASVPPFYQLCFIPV
# Outline: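 P450-Glo CYP2C9 system: proluciferin substrate with enzyme in mix containing 0.4% BSA, 10 min at room temperature, then NADPH regeneration solution added and incubated 1 h at 37C. Detection reagent stopped reaction; luminescence read after 20 min as RLU.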
# [6] = A High-Content qHTS Against Drug Library for the Identification of Small Molecules that Inhibit DYT1 Early Onset Primary Dystonia-Associated Cell Pathology (AID 1645839; calls by dose curve; also: series mostly up to about 46 µM)
# Outline: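 High-content imaging quantified EGFP-TorsinA mislocalization in HEK293-derived cells inducibly expressing DYT1 mutant torsinA, after 48 h exposure to compound given together with tetracycline induction. Cell count served as a toxicity channel alongside %pathology.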
smiles,measurement,setting,value
COC(=O)c1c(C)[nH]c(C)c1C(=O)c1ccccc1Cc1ccccc1,Potency,[1],inactive
same,Potency,Papain (Carica papaya),inactive
CN1CCc2ccccc2Cc2[nH]c3ccccc3c2CC1,Potency,[1],inactive
same,Potency,Papain (Carica papaya),inactive
Nc1nc(Cl)nc2c1ncn2[C@@H]1O[C@H](CO)[C@@H](O)[C@H]1O,Potency,[1],inactive
same,Potency,Papain (Carica papaya),inactive
Clc1ccc(N2CCN(Cc3cc4ccccn4n3)CC2)cc1,Potency,[1],inactive
same,Potency,Papain (Carica papaya),inactive
C#C[C@]1(O)CC[C@H]2[C@@H]3CCC4=Cc5oncc5CC4(C)[C@H]3CCC21C (stereo partly specified),Potency,[1],inactive
same,Potency,Papain (Carica papaya),inactive
O=C(Nc1ccncc1)c1cc([N+](=O)[O-])ccc1Cl,Potency,[1],inactive
same,Potency,Papain (Carica papaya),inactive
CCOC(=O)C1=C(C)NC(C)=C(C(=O)OCC)C1c1c(F)c(F)c(F)c(F)c1F,Potency,[1],inactive
same,Potency,Papain (Carica papaya),25.1 µM (active)
OCC1O[C@H](O)C(Cl)C(O)C1O (stereo partly specified),Potency,[1],inactive
same,Potency,Papain (Carica papaya),inactive
NC[C@@H]1O[C@H](C23CC4CC(CC(C4)C2)C3)Cc2c1ccc(O)c2O,Potency,[1],inactive
same,Potency,Papain (Carica papaya),inactive
COc1cc(SC)ccc1C(=O)N1CCC(Cc2ccccc2)CC1,Potency,[1],inactive
same,Potency,Papain (Carica papaya),inactive
O=P(O)(O)C(Cl)(Cl)P(=O)(O)O,Potency,[1],inactive
same,Potency,Papain (Carica papaya),inactive
Clc1ccc(N2CCN(Cc3c[nH]c4ncccc34)CC2)cc1,Potency,[1],inactive
same,Potency,Papain (Carica papaya),inactive
N[C@@H](CC(=O)O)C(=O)O,Potency,[1],inactive
same,Potency,Papain (Carica papaya),inactive
CCOC(=O)N1CCN(/[N+]([O-])=N/Oc2ccc([N+](=O)[O-])cc2[N+](=O)[O-])CC1,Potency,[1],inactive
same,Potency,Papain (Carica papaya),inactive
Cn1ncc(S(=O)(=O)Cc2ccccc2)c(Br)c1=O,Potency,[1],inactive
same,Potency,Papain (Carica papaya),inactive
NC[C@H]1O[C@@H](n2cnc3c(N)ncnc32)[C@H](O)[C@@H]1O,Potency,[1],inactive
same,Potency,Papain (Carica papaya),inactive
NCCCCCCCCCCN,Potency,[1],inactive
same,Potency,Papain (Carica papaya),inactive
c1cnc2c(c1)ccc1cccnc12,Potency,[1],inactive
same,Potency,Papain (Carica papaya),15.8 µM (active)
COc1cccc(OC)c1OCCNCC1COc2ccccc2O1 (stereo unspecified),Potency,[1],inactive
same,Potency,Papain (Carica papaya),inactive
O=c1[nH]c2cc(C(F)(F)F)ccc2n1-c1cc(C(F)(F)F)ccc1O,Potency,[1],inactive
same,Potency,Papain (Carica papaya),inactive
CSc1ccccc1N1CCN(CCCCCC(=O)NC2CCCc3ccccc32)CC1 (stereo unspecified),Potency,[1],inactive
same,Potency,Papain (Carica papaya),inactive
CC(=O)N[C@H](C(=O)O)C(C)(C)SN=O,Potency,[1],inactive
same,Potency,Papain (Carica papaya),inactive
CCCCC#Cc1nc(NC)c2ncn([C@@H]3O[C@H](CO)[C@@H](O)[C@H]3O)c2n1,Potency,[1],inactive
same,Potency,Papain (Carica papaya),inactive
CC1(C)CCC=[N+]1[O-],Potency,[1],inactive
same,Potency,Papain (Carica papaya),inactive
O=C(O)c1cc(=O)c2c(Cl)cc(Cl)cc2[nH]1,Potency,[1],inactive
same,Potency,Papain (Carica papaya),inactive
CC12C(=O)OC(=O)C1(C)C1CCC2O1 (stereo unspecified),Potency,[1],inactive
same,Potency,Papain (Carica papaya),inactive
C[N+]1(C)CCC(OC(=O)C(c2ccccc2)c2ccccc2)CC1,Potency,[1],inactive
same,Potency,Papain (Carica papaya),inactive
CCCCCCCCCCCCCCCC(=O)OC(CC(=O)O)C[N+](C)(C)C (stereo unspecified),Potency,[1],inactive
same,Potency,Papain (Carica papaya),inactive
Cc1cc(NC2CCCCC2)nc(-n2nc(C)cc2C)n1,Potency,[1],inactive
same,Potency,Papain (Carica papaya),inactive
CN(C)c1ccc(/C=C2\C(=O)Nc3ccccc32)cc1,Potency,[1],inactive
same,Potency,Papain (Carica papaya),inactive
CN(C)c1nc(N)c(C(=O)N=C(N)N)nc1Cl,Potency,[1],inactive
same,Potency,Papain (Carica papaya),inactive
O=C(O)CC1CCCc2ccccc2C1O (stereo unspecified),Potency,[1],inactive
same,Potency,Papain (Carica papaya),inactive
Oc1ccc(C2CNCc3sccc32)cc1O (stereo unspecified),Potency,[1],inactive
same,Potency,Papain (Carica papaya),inactive
Cc1ccc(S(=O)(=O)/C=C/C#N)cc1,Potency,[1],inactive
same,Potency,Papain (Carica papaya),inactive
O=C(O)c1cc([N+](=O)[O-])ccc1NCCCc1ccccc1,Potency,[1],inactive
same,Potency,Papain (Carica papaya),inactive
CCN(CC)c1ncnc2c1ncn2[C@@H]1O[C@H](COP(=O)(O)OP(=O)(O)C(Br)(Br)P(=O)(O)O)[C@@H](O)[C@H]1O,Potency,[1],inactive
same,Potency,Papain (Carica papaya),inactive
CC(C)Cc1ccc([C@H](C)C(=O)O)cc1,Potency,[1],inactive
same,Potency,Papain (Carica papaya),inactive
N=C(N)N,outcome,[2],inactive
CCOC(=O)c1ccccc1O,outcome,[2],inactive
CN=c1nc(-c2ccccc2)n(-c2ccccc2)s1,Potency,[3],0.851 µM (active)
O=C1NC(=O)/C(=C/c2ccc(-c3ccc(F)cc3O)o2)S1,Potency,[3],34.5 µM (active)
Nc1nc2c(ncn2[C@@H]2O[C@H](CO)[C@@H](O)[C@@H]2O)c(=O)[nH]1,Potency,Papain (Carica papaya),inactive
NS(=O)(=O)c1ccc(-n2nc(C(F)(F)F)cc2-c2ccc(Cl)cc2)cc1,Potency,[4],7.56 µM (active)
same,Potency,[5],10.7 µM (active)
same,Potency,Papain (Carica papaya),inactive
CCCCCCCCCCCCCCCCCCN(CCCCCCCCCCCCCCCCCC)CCCN(CCO)CCO,Potency,Papain (Carica papaya),inactive
COc1ccc(/C=C2\COc3ccc(C)cc3C2=O)cc1O,Potency,Papain (Carica papaya),inactive
O=C1NC(O)=NC1(c1ccccc1)c1ccccc1,Potency,[4],inactive
same,Potency,Papain (Carica papaya),inactive
CCNc1nc2c(ncn2[C@H]2C[C@H](O)[C@@H](CO)O2)c(=O)[nH]1,Potency,Papain (Carica papaya),inactive
Fc1ccc2[nH]c(CN3CCN(c4ccccn4)CC3)cc2c1,Potency,[4],5.35 µM (active)
same,Potency,[5],6.74 µM (active)
same,Potency,Papain (Carica papaya),inactive
Nc1nc(OCC2CCCCC2)c2[nH]cnc2n1,Potency,Papain (Carica papaya),inactive
O=C(CCCCCN1CCN(c2ccccc2-c2ccccc2)CC1)NC1CCCc2ccccc21 (stereo unspecified),Potency,Papain (Carica papaya),inactive
CC[C@H]1OC(=O)[C@H](C)[C@@H](O[C@H]2C[C@@](C)(OC)[C@@H](O)[C@H](C)O2)[C@H](C)[C@@H](O[C@@H]2O[C@H](C)C[C@H](NC)[C@H]2O)[C@](C)(O)C[C@@H](C)CN(C)[C@H](C)[C@@H](O)[C@]1(C)O,Potency,Papain (Carica papaya),inactive
O=C1CN(/N=C/c2ccc([N+](=O)[O-])o2)C(=O)N1,Potency,[6],inactive
same,Potency,[5],inactive
CC(C)NC[C@@H](O)c1ccc(O)c(O)c1,Potency,Papain (Carica papaya),inactive
COCCOc1cc2ncnc(Cl)c2cc1OCCOC,Potency,Papain (Carica papaya),inactive
CS(=O)(=O)c1ccc(-n2nc(C(F)(F)F)cc2-c2ccc(F)cc2)cc1,Potency,[4],9.52 µM (active)
same,Potency,[5],3.38 µM (active)
same,Potency,Papain (Carica papaya),inactive
CN(CCCOc1ccc(Cc2ccccc2)cc1)CCC(=O)O,Potency,[4],inactive
same,Potency,[5],inactive
same,Potency,Papain (Carica papaya),inactive
C=CC(C)=C[C@@]1(C)SC(=O)C(C)=C1O,Potency,Papain (Carica papaya),inactive
O=C(CCSCc1ccco1)NNC(=O)N1Cc2ccccc2Oc2ccc(Cl)cc21,Potency,Papain (Carica papaya),inactive
O=c1cc(-c2ccccc2)oc2ccccc12,Potency,[5],15.4 µM (active)
same,Potency,[3],50.1 µM (active)
CN(C)c1ccc(C(=C2C=CC(=[N+](C)C)C=C2)c2ccccc2)cc1,Potency,[4],8.71 µM (active)
COC(=O)C1=C(C)NC(C)=C(C(=O)OC)C1c1cccc(NC(=O)NCCCN2CCC(c3cccc(OC)c3)CC2)c1,Potency,[4],4.25 µM (active)
same,Potency,[5],1.69 µM (active)
same,Potency,Papain (Carica papaya),inactive
Nc1ccc([N+](=O)[O-])cc1O,Potency,[5],39.9 µM (active)
CCN(CC)CCCCNc1ncc2cc(-c3c(Cl)cccc3Cl)c(NC(=O)NC(C)(C)C)nc2n1,Potency,[5],19 µM (active)
same,Potency,Papain (Carica papaya),28.2 µM (active)
O=c1[nH]c2ccccc2n1CCCN1CCN(C(c2ccccc2)c2ccccc2)CC1,Potency,[4],0.055 µM (active)
O=C(Nc1ccc2[nH]ncc2c1)C1CCC1,Potency,Papain (Carica papaya),inactive
CCCCN(CC)c1nc(C)nc2c1c(C)cn2-c1c(C)cc(C)cc1C,Potency,[4],inactive
same,Potency,[5],12 µM (active)
same,Potency,Papain (Carica papaya),inactive
NC(=O)C1=CN(C2OC(COP(=O)(O)OP(=O)(O)OC[C@H]3O[C@@H](n4cnc5c(N)ncnc54)[C@H](OP(=O)(O)O)[C@@H]3O)C(O)C2O)C=CC1 (stereo partly specified),Potency,Papain (Carica papaya),inactive
NC(=O)C(c1ccccc1)(c1ccccc1)[C@@H]1CCN(CCc2ccc3c(c2)CCO3)C1,Potency,[4],0.617 µM (active)
same,Potency,[5],inactive
CN(C)CCn1nnnc1SCC1=C(C(=O)O)N2C(=O)[C@@H](NC(=O)Cc3csc(N)n3)[C@H]2SC1,Potency,[6],inactive
same,Potency,[5],inactive
COC1=C(OC)C(=O)c2ccccc2C1=O,Potency,Papain (Carica papaya),inactive
CCCCCCCCCCCCOCCO,Potency,[6],inactive
same,Potency,[5],inactive
CCNC(=O)[C@H]1O[C@@H](n2cnc3c(N)nc(NCCc4ccc(CCC(=O)O)cc4)nc32)[C@H](O)C1O (stereo partly specified),Potency,Papain (Carica papaya),inactive
O=C(O)[C@H](CC(=O)N1C[C@H]2CCCC[C@H]2C1)Cc1ccccc1,Potency,[4],inactive
same,Potency,[5],inactive
O=[N+]([O-])c1ccc(CNc2nc(NCc3cccc(C(F)(F)F)c3)nc3nc[nH]c23)cc1,Potency,[5],1.07 µM (active)
same,Potency,Papain (Carica papaya),inactive
Nc1ccn([C@H]2O[C@H](CO)[C@@H](O)C2(F)F)c(=O)n1,Potency,Papain (Carica papaya),inactive
O=C(Nc1ccc2c(c1)CCN(Cc1ncn[nH]1)C2)c1ccccc1-c1ccc(C(F)(F)F)cc1,Potency,[4],0.12 µM (active)
same,Potency,[5],10.7 µM (active)
same,Potency,Papain (Carica papaya),inactive
C=CCN1C(=O)C(CC(C)C)NC1=S (stereo unspecified),Potency,[5],23.9 µM (active)
CCCC(CCC)C(=O)OC1CC2CCC(C1)[N+]2(C)C (stereo unspecified),Potency,Papain (Carica papaya),inactive
C[S+](CC[C@H](N)C(=O)O)C[C@H]1O[C@@H](n2cnc3c(N)ncnc32)[C@H](O)[C@@H]1O (stereo partly specified),Potency,[4],inactive
CCCC(=O)OC[C@@H](OC(=O)CCC)[C@@H](OC(=O)CCC)[C@H](Cn1c2nc(=O)[nH]c(=O)c-2nc2cc(C)c(C)cc21)OC(=O)CCC,Potency,[4],7.76 µM (active)
Nc1ncnc2c1c(I)cn2[C@@H]1C[C@H](N)[C@@H](O)[C@H]1O,Potency,[3],3.65 µM (active)
